The sample as a whole holds a higher share of hits than the screen did.
VDR inh – Inhibitors of the vitamin D receptor (VDR): qHTS; 400,000 tested, 0.93% active; Vitamin D3 receptor (Homo sapiens), P11473; VDR-SRC2-3 peptide fluorescence polarization, 2 h; Potency, µM, actives largely listed as inhibitors
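VDR–SRC2-3 interaction, FP format. Cmpds 23 nl via pintool, brief spin, 2 h ambient incubation.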
GRP78 ERSR act – qHTS for Inducers of the Endoplasmic Reticulum Stress Response (ERSR) in Human Glioma: qHTS; U87-MG GRP78 promoter luciferase reporter, 16 h; Potency, µM, hits mostly activators; 420,000 tested, 0.02% active; AID 602332, 2012; further: series mostly up to about 76 µM; nearly all actives have a fitted effect of over 35% in size
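Stably transfected U87-MG human glioma cells carrying a GRP78-based luminescent sensor were seeded at 1000 cells/well, pin-dosed with compounds and incubated 16 h. Luciferase reagent was then added, and end-point luminescence was read after 10 min at room temperature.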
Sfp PPTase inh – qHTS Assay for Inhibitors of Bacillus subtilis Sfp phosphopantetheinyl transferase (PPTase). Biochemical Sfp PPTase activity, qHTS. Potency, µM, usual class: inhibitors. 310,000 tested, 3.5% active. AID 1490, 2009;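 further: the enzyme is Sfp with the accession as filed and its product quenches rhodamine fluorescence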
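Buffer: 50 mM Hepes-Na pH 7.6, 10 mM MgCl2, 0.01% Nonidet P-40, 0.01% BSA. Enzyme 15 nM, pre-exposed to compound 15 min; substrates then added and fluorescence change tracked over 30 min.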
G9a inh – qHTS Assay for Inhibitors of Histone Lysine Methyltransferase G9a. Potency, µM (titrated, usually from 102 µM), most hits filed as inhibitors. AID 504332, 2011. 350,000 tested, 8.8% active. G9a H3K9 monomethylation, AlphaScreen, 2 h. Histone-lysine N-methyltransferase EHMT2 (Homo sapiens), Q96KQ7; further: nearly all actives have a fitted effect of over 75% in size
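Methyltransferase reactions run at room temperature for 2 h (20 nM enzyme, 500 nM biotin-H3K9 peptide, 20 uM SAM) after a 15 min compound preincubation; product detected by AlphaScreen beads and anti-H3K9me1 antibody.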
12-LOX inh – Primary qHTS assay for inhibitors of human arachidonate 12S-lipoxygenase (ALOX12): Round 2; 580,000 tested, 1.1% active; Polyunsaturated fatty acid lipoxygenase ALOX12 (Homo sapiens), P18054; Potency, µM (series often up to 108 µM), actives largely listed as inhibitors; purified 12hLO, xylenol orange hydroperoxide absorbance; AID 1671190, 2021
Target sequence (P18054 whole entry, looked up): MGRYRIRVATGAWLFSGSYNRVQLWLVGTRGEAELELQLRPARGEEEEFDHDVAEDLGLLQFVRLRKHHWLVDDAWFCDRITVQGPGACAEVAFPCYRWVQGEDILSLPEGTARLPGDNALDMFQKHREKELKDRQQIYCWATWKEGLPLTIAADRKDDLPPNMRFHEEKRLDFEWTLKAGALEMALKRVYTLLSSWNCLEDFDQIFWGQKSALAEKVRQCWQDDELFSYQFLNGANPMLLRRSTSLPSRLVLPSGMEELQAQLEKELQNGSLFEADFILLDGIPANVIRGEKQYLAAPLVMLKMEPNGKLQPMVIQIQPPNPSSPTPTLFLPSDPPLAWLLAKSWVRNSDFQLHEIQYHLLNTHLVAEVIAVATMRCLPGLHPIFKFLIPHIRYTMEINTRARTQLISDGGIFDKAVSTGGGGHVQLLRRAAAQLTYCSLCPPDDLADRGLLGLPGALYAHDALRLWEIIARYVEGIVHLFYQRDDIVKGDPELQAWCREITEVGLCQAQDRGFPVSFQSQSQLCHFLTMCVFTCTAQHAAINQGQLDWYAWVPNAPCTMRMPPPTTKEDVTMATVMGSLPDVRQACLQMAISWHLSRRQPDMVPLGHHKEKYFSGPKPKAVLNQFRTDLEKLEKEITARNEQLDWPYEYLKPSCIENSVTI
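Purified human 12hLO at 150 nM in 25 mM Hepes, 0.01% Triton X-100, pH 7.0, preincubated 15 min at room temperature with compound. Reaction started with 40 uM arachidonic acid, 30 min at room temperature. Hydroperoxide measured by Fe-xylenol orange, 573/405 nm absorbance ratio.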
A number is an active result; . = inactive; ? = inconclusive; / = not tested or not shown; [ ] = remark or other dose. The call rests on the fitted dose curve; in most records, active means well fitted curve in the direction sought with a large enough effect; inconclusive means small, poorly fitted or top-dose-only effect, or another doubt; inactive means no such curve, though single readings can be large; an effect the other way counts as inactive or inconclusive.

SMILES	VDR inh	GRP78 ERSR act	Sfp PPTase inh	G9a inh	12-LOX inh
Cn1c(=O)c2c(nc(CO)n2C)n(C)c1=O	.	.	.	.	.
Cc1ccccc1C(C)NC(=O)CSc1nc2cc([N+](=O)[O-])ccc2o1 (stereo not given)	/	/	/	/	25.1µM
NC(=O)c1ccsc1N	/	/	20µM	.[0.501 µM]	/
C=CCNC(=O)CN1CCN(Cc2ccc(F)c3cccnc23)CC1	/	/	/	/	.
c1ccc2c(c1)NCC1CCCN21 (stereo not given)	.	.	.	2.2µM	?
O=[N+]([O-])c1cccc(-c2noc([C@@H]3Cc4nc[nH]c4CN3)n2)c1	/	/	/	/	.
CC(=O)C1C(=O)c2c(cccc2[N+](=O)[O-])C1=Nc1ccc(S(N)(=O)=O)cc1 (stereo not given)	.	.	?	40µM	?
CCOc1ccc(NC(=O)NC2CCN(c3ncccn3)CC2)cc1	/	/	/	/	.
Cc1cccnc1NC(=S)Nc1ccc(F)cc1F	?	.	17.8µM	50.1µM	15.8µM
O=S(=O)(Nc1nc2ccccc2nc1Nc1ccccc1)c1cccc2nsnc12	/	/	/	/	.
O=C(CCS(=O)(=O)Cc1ccccc1)Nc1nncs1	.	.	.	44.7µM	.
COc1ccc(OC)c(/C=N/N2CCN(c3ccc(Cl)cc3)CC2)c1	.	.	.	.[2.33 µM]	/
O=C(NC1CCCC1)C1=Cc2cc(Cl)ccc2OC=C1	/	/	/	/	.
CC1CCN(c2ccc(NC(=O)C3CCCN3S(=O)(=O)c3ccc(F)cc3)cc2)CC1 (stereo not given)	?	.	/	10µM	.
Cc1cc(Nc2ccc(Cl)cc2)n2ncnc2n1	.	.	.	/	.
c1ccc(Sc2ccccn2)cc1	.	.	/	/	?
Cc1noc(/C=C\c2ccc(S(=O)(=O)N3CCc4ccccc43)cc2)c1NC(=O)C1CC1	/	/	/	/	.
COc1ccc(S(=O)(=O)N(CC(=O)NCc2ccco2)C2CCCCC2)cc1OC	.	.	50µM	.[12.7 µM]	.
Cc1c(NC(=O)Nc2cccs2)cccc1[N+](=O)[O-]	.	.	50.1µM	?	?
CC1C(C#N)=C(SCC(N)=O)NC2=C1C(=O)CC(C)(C)C2 (stereo not given)	?	.	.	.	.
Cc1ccc(Cn2ccnc2SCC(=O)Nc2ccc3c(c2)OCO3)cc1	.	/	/	.	.
COc1ccccc1OCCn1cnc2c1c(=O)n(C)c(=O)n2C	/	/	/	/	.
O=c1[nH]c(=S)[nH]c2scc(-c3ccc(Br)cc3)c12	.	.	/	/	?
CCc1c(C)nc2cc(-c3ccc(OC)c(OC)c3)nn2c1N1CCC(C)CC1	.	.	.	.	.
CCOc1ccc2nc(NCCNC(=O)C3CC3)c(C)cc2c1	.	.	.	79.4µM	.
SMILES	VDR inh	GRP78 ERSR act	Sfp PPTase inh	G9a inh	12-LOX inh
CC1(CCc2ccccc2)NC(=S)N(c2ccccc2)N1 (stereo not given)	.	.	45µM	10µM	1µM
Cc1cccc(-n2cnc(C(=O)NNC(=S)Nc3ccc(Cl)cc3)c2)n1	.	.	.	8.9µM	.
CCCCNC(=O)CS(=O)Cc1nc(-c2cccs2)oc1C (stereo not given)	.	.	.	50µM	.
O=C(CCCc1ccccc1)N1CCC2(CC1)CN(c1ccncn1)CC2CO (stereo not given)	/	/	/	/	.
S=c1nc(-c2ccccc2)[nH]n1-c1ccccc1	.	.	39.8µM	?	?
O=C(CSc1n[nH]c(-c2ccncc2)n1)c1ccccc1	.	.	.	?	.
O=C(Nc1cc(Cl)cc(Cl)c1)C(c1ccccc1)N1CCN(C(=O)C2CC2)CC1 (stereo not given)	/	/	/	/	.
N#Cc1c(N2CCN(c3ccc(F)cc3)CC2)nc(N)c2c(N)nc3c(c12)CC(=O)N3C1CC1	.	.	.	?	.
COc1cc(-c2csc(NC3CCCCC3)n2)cc(OC)c1OC	.	.	.	25µM	?
OCCNCCCOc1ccc(Cl)cc1Br	.	.	.	.	.
COCc1nnc(NC(=O)CCS(=O)(=O)c2ccccc2)s1	.	.	?	44.7µM	.
COc1ccc(CC(=O)NCc2ccc3c(c2)cc(C)n3C)cc1	.	.	.	.	.
